The results in this text go back to the supplement of paper PMC10338343.

Assay [1] concerns MILI (PIWIL2) piRISC loaded with piRNA #1 (26 nt). Put plainly: pre-steady-state target cleavage rate (min^-1); guide: piRNA #1 5'p-UGAGGUAGUAGGUUGUAUAGUAUCCA; higher = faster piRNA-guided slicing of the target. The following applies: auxiliary factor: 500 nM mouse GTSF1. The gist of the method:
(§1)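 Using HEPES–potassium acetate buffer at 33 °C, 1 nM active affinity-purified piRISC with a single synthetic guide was mixed with 0.1 nM transcribed, DNA-blocked target RNA library for 0–8 or 0–960 min, with or without 500 nM GTSF1 partner protein. Uncleaved targets were sequenced and normalised to depth and to weakly complementary targets, and three trials were pooled with k3 capped at 0.0001 min^-1. A burst-and-steady-state fit gave the pre-steady-state cleavage rate.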

Assay [2] relates to EfPiwi piRISC loaded with piRNA #1 (26 nt). Put plainly: pre-steady-state target cleavage rate (min^-1); auxiliary factor: 500 nM Ephydatia muelleri Gtsf1; guide: piRNA #1 5'p-UGAGGUAGUAGGUUGUAUAGUAUCCA; MIWI and MILI are mouse PIWI proteins and EfPiwi is from a freshwater sponge; tags in brackets are library labels; higher = faster piRNA-guided slicing of the target. An outline of the steps:
as §1

± gives the standard deviation. Bounds are passed on as bounds.

In the case of GGAGUCGAUACUAUACAUCCUACUACCUCA, the “pre-steady-state target cleavage rate” value came to 0.313 ± 0.017 in assay [1] and 0.0165 ± 0.007 in assay [2].
Taken in the same sequence, the figures for GGAGACGAUACUAUACAACCUACUAGCCUCA were 0.159 ± 0.021 and 0.00485 ± 0.002.
As for GGAGAGCAUACUAUACAACCAACUACCUCA, the entries for the “pre-steady-state target cleavage rate” value in assay [1] and in assay [2] were 0.00634 ± 0.0024 and 0.00434 ± 0.0022, respectively.
Turning to GGAGACGAUACAAUACAACCUAGUACCUCA, the “pre-steady-state target cleavage rate” value was 0.0665 ± 0.011 in assay [1] and 0.00289 ± 0.0015 in assay [2].
As to GGAGUGGAUUCUAUACAACCUUCUACCUCA, the “pre-steady-state target cleavage rate” value in assay [1] stood at 0.00777 ± 0.0028; in assay [2] it was 0.00415 ± 0.0028.
On the same counts, the results for GGAGUGCAUACUAUACAACCUACUAGCUCA are 0.0656 ± 0.0098 and 0.00282 ± 0.0024.
On the same counts, the results for GGAGACCAUACUAUACAACCUACUACGUCA are 0.116 ± 0.017 and 0.0053 ± 0.0015.
Taken in the same sequence, the figures for GGAGACGAUACGAUACAACCUACUACCUCA were 0.193 ± 0.018 and 0.049 ± 0.019.
GGAGACCUAUGAUAUGAACCUACUACCCCA: the “pre-steady-state target cleavage rate” value in assay [1] and in assay [2] was less than 0.0001 each time.
GGAGACGAUACUAUACAGCCUACUACCUCA: the entries for the “pre-steady-state target cleavage rate” value in assay [1] and in assay [2] were 0.16 ± 0.015 and 0.0104 ± 0.0039, respectively.
Taken in the same sequence, the figures for GGAGUGGAUACUAUACAACCAACUACCACA were 0.00424 ± 0.0025 and 0.00391 ± 0.0018.
Consider GGAGACCUAUGUAUUCAACCUACUACCACA, for which the “pre-steady-state target cleavage rate” value in assay [1] was 0.0995 ± 0.016; in assay [2], less than 0.0001.
On the same counts, the results for GGAGACGAUAUCUAUACAACCUACUACCUCA are 0.0966 ± 0.013 and 0.00603 ± 0.0041.
With GGAGUGGAUACUAAACAACCUACUACCUCA, the “pre-steady-state target cleavage rate” value in assay [1] stood at 0.168 ± 0.0092; in assay [2], 0.00791 ± 0.0037.
Taken in the same sequence, the figures for GGAGUGGAUACAAUACAACCUUCUACCUCA were 0.0111 ± 0.0024 and 0.00456 ± 0.0022.
On the same counts, the results for GGAGACCUUACUAUAUAACCUACUACCUCA are 0.124 ± 0.0081 and 0.00964 ± 0.005.
On the same counts, the results for GGAGACCUUACUAUACAAGCUACUACCACA are 0.266 ± 0.023 and 0.00275 ± 0.0027.
For GGAGACGAUACUAUACAACGCUACUACCUCA, the “pre-steady-state target cleavage rate” value was found to be 0.00688 ± 0.0028 in assay [1] and 0.00969 ± 0.0037 in assay [2].
Taken in the same sequence, the figures for GGAGAGGAUACUAUAUAACCUACUACCUCA were 0.167 ± 0.01 and 0.109 ± 0.041.
For the sequence GGAGACCAUAGUAAACAACCUACUACCUCA, the “pre-steady-state target cleavage rate” value in assay [1] came to 0.0682 ± 0.009; in assay [2], 0.00482 ± 0.0034.
On the same counts, the results for GGAGACGAUACUAAUCAACCUACUACCUCA are 0.182 ± 0.015 and 0.0059 ± 0.0033.
In the case of GGAGAGGAUACUAUACAUCCUACAACCUCA, the “pre-steady-state target cleavage rate” value in assay [1] is 0.125 ± 0.024; in assay [2], 0.00339 ± 0.0022.
For the sequence GGAGACCAUAGUUUACAACCUACUACCUCA, the “pre-steady-state target cleavage rate” value in assay [1] was determined as 0.0547 ± 0.0081; in assay [2], 0.0227 ± 0.0096.
Taken in the same sequence, the figures for GGAGUGGAUACUAUACAACGUACUUCCUCA were 0.0153 ± 0.0037 and 0.00364 ± 0.0017.
On the same counts, the results for GGAGACCAUACUAUACAACCUCCUACCUCA are 0.0492 ± 0.0088 and 0.00434 ± 0.0015.
Taken in the same sequence, the figures for GGAGAGGUUACUAUACAACCUACUACCUCA were 0.197 ± 0.014 and 0.0625 ± 0.025.
Consider GGAGACCAUAGUAUACAACCUACUACCUGA, for which the “pre-steady-state target cleavage rate” value is 0.0652 ± 0.012 in assay [1] and 0.00396 ± 0.0018 in assay [2].
On the same counts, the results for GGAGAGCAUACUAUACUACCUACUACCUCA are 0.195 ± 0.016 and 0.00584 ± 0.0027.
Taken in the same sequence, the figures for GGAGACCUAACUAUACAACCUAGUUCCUCA were 0.00721 ± 0.0051 and 0.00297 ± 0.0025.
On the same counts, the results for GGAGACCAUACUAUACAACCAACUACCUCA are 0.00362 ± 0.0025 and 0.00627 ± 0.0022.
With GGAGACCUAACUAUACAACCUACUACCUACA, the figures for the “pre-steady-state target cleavage rate” value in assay [1] and in assay [2] were 0.165 ± 0.023 and 0.00795 ± 0.0042, respectively.
On the same counts, the results for GGAGAGGAUACUAUACAAGGUACUACCUCA are 0.0284 ± 0.0051 and 0.00404 ± 0.0023.
On to GGAGACCUUACUACACAACCUACUACCUCA, for which the entries for the “pre-steady-state target cleavage rate” value in assay [1] and in assay [2] were 0.126 ± 0.017 and 0.00432 ± 0.0039, respectively.
In the case of GGAGAGGAUACUAUACAACCUGACUACCUCA, the figures for the “pre-steady-state target cleavage rate” value in assay [1] and in assay [2] were 0.00367 ± 0.0024 and 0.00442 ± 0.0022, respectively.
Taken in the same sequence, the figures for GGAGACCUUACUAAUACAACCUACUACCUCA were 0.0928 ± 0.01 and 0.074 ± 0.027.
On the same counts, the results for GGAGACCUUUCUAUACAACCUACUACCUCA are 0.0895 ± 0.0097 and 0.11 ± 0.036.
On the same counts, the results for GGAGACCAUACUAUACAACCUACUACCCA are 0.0934 ± 0.019 and 0.00453 ± 0.0028.
For the sequence GGAGACGAUACUAUACAAGCUUCUACCUCA, the “pre-steady-state target cleavage rate” value in assay [1] was 0.0442 ± 0.0052; in assay [2] it was 0.0034 ± 0.0019.
On the same counts, the results for GGAGACGAUACUAUACAAGCUACUACCUGA are 0.202 ± 0.022 and 0.00333 ± 0.0015.
As for GGAGACGAUACAAUACAACCUACAACCUCA, the “pre-steady-state target cleavage rate” value amounted to 0.152 ± 0.018 in assay [1] and 0.00274 ± 0.0027 in assay [2].
For the sequence “GGAGACCAUACUAUACAACCUACUAGGAGA [g6:g23:cont:t1A]”, the entries for the “pre-steady-state target cleavage rate” value in assay [1] and in assay [2] were 0.00402 ± 0.0038 and 0.00788 ± 0.0042, respectively.
On to GGAGACCUUACUAUACAAUCUACUACCUCA, for which the “pre-steady-state target cleavage rate” value came out at 0.127 ± 0.01 in assay [1] and 0.00599 ± 0.0041 in assay [2].
Taken in the same sequence, the figures for GGAGAGGAUACUAUUCAACCUACUAGCUCA were 0.063 ± 0.014 and 0.00239 ± 0.0015.
Taken in the same sequence, the figures for GGAGACCUAUCUAUACAUCCUACUACCUGA were 0.0957 ± 0.022 and 0.00459 ± 0.0036.
On the same counts, the results for GGAGACGAAACUAUACUACCUACUACCUCA are 0.132 ± 0.02 and 0.00498 ± 0.0023.
With GGAGACCAUACUAUUCAACCUACUACCUGA, the figures for the “pre-steady-state target cleavage rate” value in assay [1] and in assay [2] were 0.114 ± 0.018 and 0.00313 ± 0.0026, respectively.
With GGAGUGGAUACUAUACUACCUACUACGUCA, the “pre-steady-state target cleavage rate” value in assay [1] was determined as 0.0586 ± 0.0078; in assay [2], 0.00245 ± 0.0017.
On the same counts, the results for GGAGACCUAACUAUACAACGUACUUCCUCA are 0.0215 ± 0.0078 and 0.00713 ± 0.0049.
Taken in the same sequence, the figures for GGAGAGGAUACUUUACAACCAACUACCUCA were 0.00433 ± 0.0019 and 0.00291 ± 0.0016.
On the same counts, the results for GGAGAGGAUACAAAACAACCUACUACCUCA are 0.128 ± 0.013 and 0.00656 ± 0.0047.
Take GGAGACCUAACUAUACAACCUCCUACCUCA: the “pre-steady-state target cleavage rate” value was 0.0273 ± 0.011 in assay [1] and 0.00446 ± 0.0029 in assay [2].
On to GGAGACCAUACUAUACAACGUACUACCUCA, for which the “pre-steady-state target cleavage rate” value in assay [1] came to 0.0191 ± 0.0046; in assay [2], 0.00482 ± 0.0015.
On the same counts, the results for GGAGACGAUACUAAACAACCAACUACCUCA are 0.00769 ± 0.0028 and 0.0024 ± 0.0017.
On the same counts, the results for GGAGACGAUACUAUACAACCUACAUCCUCA are 0.05 ± 0.011 and 0.00353 ± 0.0014.
On the same counts, the results for GGAGAGGAAACUAUACAACCUACAACCUCA are 0.122 ± 0.03 and 0.00279 ± 0.0019.
For the sequence GGAGACGAUACUAAACAACCUACUACGUCA, the “pre-steady-state target cleavage rate” value came out at 0.0907 ± 0.012 in assay [1] and 0.00304 ± 0.003 in assay [2].
Taken in the same sequence, the figures for GGAGACCUUACAUAUACAACCUACUACCUCA were 0.0595 ± 0.012 and 0.00546 ± 0.0041.
For GGAGUGGAUACUAUACAACCAUCUACCUCA, the “pre-steady-state target cleavage rate” value in assay [1] worked out at 0.00432 ± 0.0024; in assay [2] it was 0.00525 ± 0.0023.
GGAGACCAUACUAUAGCAACCUACUACCUCA: the “pre-steady-state target cleavage rate” value in assay [1] came to 0.191 ± 0.016; in assay [2], 0.00736 ± 0.0044.
On the same counts, the results for GGAGUGGAUAUAUACAACCUACUACCUCA are 0.152 ± 0.01 and 0.0139 ± 0.0066.
